Results: PubChem BioAssay (EPA / NIEHS)
The source made the active and inactive calls. How the source made its calls: active means hit-call score of the fitted dose curve at least 0.9, where 1 is the maximum; inactive means score below 0.9.

Assays:
[1] = ATG_GRE_CIS: Attagene CIS-FACTORIAL HepG2 Assay for human Glucocorticoid Response Elements (GRE) (AID 2282947); conditions: HepG2 GRE cis-reporter, Attagene multiplex mRNA; actives raise or lower the signal
Outline: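 Read-out: fluorescent reporter-transcript fragments separated by capillary electrophoresis after RT-PCR. Transiently transfected HepG2 cells carrying cis-element-driven reporter units were dosed for 24 h; gain or loss of signal fitted against DMSO control.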

[2] = ATG_ISRE_CIS: Attagene CIS-FACTORIAL HepG2 Assay for human Interferon Regulatory Factor 1 (IRF1) binding to an Interferon-Stimulated Response Element (ISRE) (AID 2282948); conditions: HepG2 ISRE cis-reporter (Attagene), mRNA transcription readout; actives raise or lower the signal
Outline: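 Multiplexed mRNA reporter readout in human liver HepG2 cells: cis-element-driven reporters transfected, compound added for 24 h, transcripts amplified, fluorescently labelled and sized by capillary electrophoresis; curve fitting bidirectional against DMSO.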

[3] = ATG_M_32_CIS: Attagene CIS-FACTORIAL HepG2 Assay for M32 Transcription Factor (Internal Marker) (AID 2282949); conditions: HepG2 Attagene cis-factorial M32 reporter, mRNA; actives raise or lower the signal;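 further: background control marker of the multiplexed CIS panel rather than a real target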
Outline: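 Using DMSO as baseline, bidirectional curve fits were applied to reporter mRNA signals. These came from transiently transfected HepG2 cells exposed for 24 h, with RNA analysed by RT-PCR, FAM primer extension, HpaI digestion and CE.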

[4] = ATG_M_06_CIS: Attagene CIS-FACTORIAL HepG2 Assay for M06 Transcription Factor (Internal Marker) (AID 2282950); conditions: HepG2 Attagene CIS-FACTORIAL M06 internal marker reporter; actives raise or lower the signal
Outline: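 One of many multiplexed endpoints: HepG2 reporter mRNA after 24 h dosing, detected by RT-PCR and capillary electrophoresis fluorescence; gain or loss of signal analysed against DMSO.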

[5] = biological target: Hypoxia-inducible factor 1-alpha (Homo sapiens) (UniProt Q16665); assay: ATG_HIF1a_CIS: Attagene CIS-FACTORIAL HepG2 Assay for human Hypoxia Inducible Factor 1 (HIF1A) (AID 2282951); conditions: HepG2 Attagene cis-factorial HIF1a reporter transcription; actives raise or lower the signal
Sequence of Hypoxia-inducible factor 1-alpha (Homo sapiens) (Q16665 whole entry, looked up): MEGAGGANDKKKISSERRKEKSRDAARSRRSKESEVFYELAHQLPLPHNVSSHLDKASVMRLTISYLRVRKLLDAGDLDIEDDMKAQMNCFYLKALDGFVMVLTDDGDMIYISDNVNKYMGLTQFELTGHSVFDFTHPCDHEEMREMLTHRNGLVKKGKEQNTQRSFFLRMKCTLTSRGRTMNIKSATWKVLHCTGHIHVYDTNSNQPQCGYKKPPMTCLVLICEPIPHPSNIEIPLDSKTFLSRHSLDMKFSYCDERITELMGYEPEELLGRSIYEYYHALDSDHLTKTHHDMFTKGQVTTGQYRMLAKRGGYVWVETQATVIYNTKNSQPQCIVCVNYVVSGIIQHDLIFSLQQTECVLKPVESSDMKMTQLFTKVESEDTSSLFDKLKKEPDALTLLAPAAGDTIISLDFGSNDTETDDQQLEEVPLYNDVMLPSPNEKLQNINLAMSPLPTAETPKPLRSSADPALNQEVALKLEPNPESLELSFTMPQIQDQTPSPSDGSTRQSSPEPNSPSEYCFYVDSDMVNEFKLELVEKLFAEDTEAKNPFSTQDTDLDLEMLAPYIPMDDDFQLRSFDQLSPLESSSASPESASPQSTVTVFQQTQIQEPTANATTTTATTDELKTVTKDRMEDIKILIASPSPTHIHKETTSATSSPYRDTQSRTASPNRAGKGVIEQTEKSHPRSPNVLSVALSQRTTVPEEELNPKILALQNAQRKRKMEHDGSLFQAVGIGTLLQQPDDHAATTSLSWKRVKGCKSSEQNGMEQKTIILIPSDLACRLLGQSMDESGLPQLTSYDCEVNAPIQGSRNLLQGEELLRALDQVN
Outline: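 HepG2, transient cis-reporter library, 24 h dosing. RNA → RT (oligo dT) → PCR → 6-FAM primer extension → HpaI → CE. Bidirectional curve fit vs DMSO.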

[6] = biological target: Hepatocyte nuclear factor 6 (Homo sapiens) (UniProt Q9UBC0); assay: ATG_HNF6_CIS: Attagene CIS-FACTORIAL HepG2 Assay for human Hepatocyte Nuclear Factor 6 (HNF6) (AID 2282952); conditions: HepG2 Attagene cis-factorial HNF6 reporter transcription; actives raise or lower the signal
Sequence of Hepatocyte nuclear factor 6 (Homo sapiens) (Q9UBC0 whole entry, looked up, the tested form may be a part): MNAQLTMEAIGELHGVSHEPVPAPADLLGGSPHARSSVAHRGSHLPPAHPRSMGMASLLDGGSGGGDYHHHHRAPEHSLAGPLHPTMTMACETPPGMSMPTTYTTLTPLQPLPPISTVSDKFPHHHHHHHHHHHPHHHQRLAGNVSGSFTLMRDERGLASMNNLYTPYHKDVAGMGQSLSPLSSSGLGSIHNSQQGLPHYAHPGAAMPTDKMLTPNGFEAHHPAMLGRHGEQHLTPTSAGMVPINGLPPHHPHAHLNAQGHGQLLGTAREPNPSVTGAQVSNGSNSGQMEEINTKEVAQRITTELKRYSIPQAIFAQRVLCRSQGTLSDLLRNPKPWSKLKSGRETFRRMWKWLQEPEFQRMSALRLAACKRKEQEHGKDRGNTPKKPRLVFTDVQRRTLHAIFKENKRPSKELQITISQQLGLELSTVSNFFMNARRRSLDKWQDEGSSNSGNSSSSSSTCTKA
Outline: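 Twenty-four-hour chemical treatment of reporter-transfected HepG2 cells precedes RNA isolation, DNase-treated reverse transcription and PCR of reporter sequences. Labelled fragments are sized by capillary electrophoresis and fitted bidirectionally versus DMSO.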

[7] = biological target: Heat shock factor protein 1 (Homo sapiens) (UniProt Q00613); assay: ATG_HSE_CIS: Attagene CIS-FACTORIAL HepG2 Assay for human Heat Shock Transcription Factor 1 (HSE) (AID 2282953); conditions: HepG2 HSE cis-reporter, Attagene RNA transcription; actives raise or lower the signal
Sequence of Heat shock factor protein 1 (Homo sapiens) (Q00613 whole entry, looked up): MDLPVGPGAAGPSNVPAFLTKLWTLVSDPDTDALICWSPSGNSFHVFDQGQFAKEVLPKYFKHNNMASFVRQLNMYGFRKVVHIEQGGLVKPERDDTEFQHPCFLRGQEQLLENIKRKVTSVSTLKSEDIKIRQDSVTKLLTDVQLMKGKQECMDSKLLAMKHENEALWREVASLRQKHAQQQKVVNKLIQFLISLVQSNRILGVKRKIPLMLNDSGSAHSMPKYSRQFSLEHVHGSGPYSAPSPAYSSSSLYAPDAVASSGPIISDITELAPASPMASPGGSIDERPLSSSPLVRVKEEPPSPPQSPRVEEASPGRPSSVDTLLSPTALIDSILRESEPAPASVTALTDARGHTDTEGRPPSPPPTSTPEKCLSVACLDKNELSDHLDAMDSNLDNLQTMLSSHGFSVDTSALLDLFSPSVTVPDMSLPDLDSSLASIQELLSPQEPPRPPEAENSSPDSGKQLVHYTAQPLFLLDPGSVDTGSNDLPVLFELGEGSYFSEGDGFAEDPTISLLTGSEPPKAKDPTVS
Outline: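 Using HepG2 with transfected cis-driven reporter constructs, compound effects on endogenous factor activity are scored as reporter mRNA change at 24 h. Detection: RT-PCR, HpaI digestion, capillary electrophoresis; bidirectional fitting to DMSO.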

[8] = ATG_MRE_CIS: Attagene CIS-FACTORIAL HepG2 Assay for human Metal Responsive Element (MRE) (AID 2282954); conditions: HepG2 MRE cis-reporter transcription, Attagene multiplex; actives raise or lower the signal
Outline: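 RT-PCR/capillary electrophoresis readout of reporter mRNA, 24 h post-dosing, in HepG2 cells transfected with multiplexed cis-regulated reporter constructs. Gain or loss of signal fitted bidirectionally against DMSO baseline.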

[9] = ATG_PBREM_CIS: Attagene CIS-FACTORIAL HepG2 Assay for human Phenobarbital-responsive Enhancer Module (PBREM) (AID 2282955); conditions: HepG2 PBREM cis-reporter, Attagene multiplexed transcription; actives raise or lower the signal
Outline: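 HepG2, transient MRTU transfection, 24 h dosing; RNA → oligo(dT) RT → PCR → 6-FAM extension → HpaI → CE. Bidirectional fit vs DMSO.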

Measured: AC50

NC(CO)(CO)CO
inactive: [1] | [2] | [3] | [4] | [5] | [6] | [7] | [8] | [9]

O=c1cc(-c2ccccc2)oc2ccccc12
inactive: [1] | [3] | [4] | [5] | [6]
active: [2] 127 µM | [7] 178 µM | [8] 124 µM | [9] 99.5 µM

CCOC(=O)CC(C(C)=O)C(C)=O
inactive: [1] | [2] | [3] | [4] | [5] | [6] | [7] | [8] | [9]

CC(C)C1=CC2=CC[C@@H]3[C@](C)(CCC[C@@]3(C)C(=O)O)[C@H]2CC1
active: [1] 119 µM | [5] 100 µM | [7] 145 µM | [8] 106 µM
inactive: [2] | [3] | [4] | [6] | [9]

C=CC(=O)OCCOC(=O)C=C
inactive: [1] | [3] | [4] | [5] | [6] | [7] | [9]
active: [2] 25.6 µM | [8] 27.5 µM

C=C(C)C(=O)OCCOc1ccccc1
inactive: [1] | [2] | [3] | [4] | [5] | [6] | [7] | [8] | [9]

O=C(c1ccccc1)C1CCC1
inactive: [1] | [2] | [3] | [4] | [5] | [6] | [7] | [8] | [9]

C=C(C)[C@@H]1CCC2=CCC[C@@H](C)[C@]2(C)C1
active: [8] 155 µM
inactive: [1] | [2] | [3] | [4] | [5] | [6] | [7] | [9]

CCCNC(=O)NS(=O)(=O)c1ccc(Cl)cc1
inactive: [1] | [2] | [3] | [4] | [5] | [6] | [7] | [8]

CC(C)CCCCCOC(=O)CCS
inactive: [1] | [2] | [3] | [4] | [5] | [6] | [7] | [8] | [9]

CCCCCCCCCCOC(C)=O
inactive: [1] | [2] | [3] | [4] | [5] | [6] | [7] | [8] | [9]

CCc1ccc2c(c1)C(=O)c1ccccc1C2=O
inactive: [1] | [2] | [3] | [4] | [5] | [6] | [7] | [8] | [9]

Cc1cccc(OCCOc2cccc(C)c2)c1
inactive: [1] | [2] | [3] | [4] | [5] | [6] | [8] | [9]

COc1c2ccoc2cc2oc(=O)ccc12
inactive: [1] | [2] | [3] | [4] | [5] | [6] | [7] | [9]

CCO[Si](C)(OCC)OCC
inactive: [1] | [2] | [3] | [4] | [5] | [6] | [8] | [9]

COCCOCCOCCOCCOC
inactive: [1] | [2] | [3] | [4] | [5] | [6] | [8]

c1cc(C(c2ccc(OCC3CO3)cc2)C(c2ccc(OCC3CO3)cc2)c2ccc(OCC3CO3)cc2)ccc1OCC1CO1 (stereo unspecified)
inactive: [1] | [3] | [4] | [5] | [6] | [9]
active: [2] 63.3 µM | [8] 50.2 µM
